# Test results from PMC4336329 (PLoS ONE, 2015).
# The whole screen tested about 310,000 compounds, of which about 2,200 (0.71%) showed an effect of 50% or more. The effect is printed as a negative number. For the sample, strong results were picked, then their nearest neighbours and some compounds at random.
# Molecular target: human ether-à-go-go-related gene (hERG) potassium channel (human, UniProt Q12809)
# Assay: primary screen, population patch clamp on CHO cells stably expressing hERG; higher = less effect of the substance
# Chain of human ether-à-go-go-related gene (hERG) potassium channel (Q12809 whole entry, looked up): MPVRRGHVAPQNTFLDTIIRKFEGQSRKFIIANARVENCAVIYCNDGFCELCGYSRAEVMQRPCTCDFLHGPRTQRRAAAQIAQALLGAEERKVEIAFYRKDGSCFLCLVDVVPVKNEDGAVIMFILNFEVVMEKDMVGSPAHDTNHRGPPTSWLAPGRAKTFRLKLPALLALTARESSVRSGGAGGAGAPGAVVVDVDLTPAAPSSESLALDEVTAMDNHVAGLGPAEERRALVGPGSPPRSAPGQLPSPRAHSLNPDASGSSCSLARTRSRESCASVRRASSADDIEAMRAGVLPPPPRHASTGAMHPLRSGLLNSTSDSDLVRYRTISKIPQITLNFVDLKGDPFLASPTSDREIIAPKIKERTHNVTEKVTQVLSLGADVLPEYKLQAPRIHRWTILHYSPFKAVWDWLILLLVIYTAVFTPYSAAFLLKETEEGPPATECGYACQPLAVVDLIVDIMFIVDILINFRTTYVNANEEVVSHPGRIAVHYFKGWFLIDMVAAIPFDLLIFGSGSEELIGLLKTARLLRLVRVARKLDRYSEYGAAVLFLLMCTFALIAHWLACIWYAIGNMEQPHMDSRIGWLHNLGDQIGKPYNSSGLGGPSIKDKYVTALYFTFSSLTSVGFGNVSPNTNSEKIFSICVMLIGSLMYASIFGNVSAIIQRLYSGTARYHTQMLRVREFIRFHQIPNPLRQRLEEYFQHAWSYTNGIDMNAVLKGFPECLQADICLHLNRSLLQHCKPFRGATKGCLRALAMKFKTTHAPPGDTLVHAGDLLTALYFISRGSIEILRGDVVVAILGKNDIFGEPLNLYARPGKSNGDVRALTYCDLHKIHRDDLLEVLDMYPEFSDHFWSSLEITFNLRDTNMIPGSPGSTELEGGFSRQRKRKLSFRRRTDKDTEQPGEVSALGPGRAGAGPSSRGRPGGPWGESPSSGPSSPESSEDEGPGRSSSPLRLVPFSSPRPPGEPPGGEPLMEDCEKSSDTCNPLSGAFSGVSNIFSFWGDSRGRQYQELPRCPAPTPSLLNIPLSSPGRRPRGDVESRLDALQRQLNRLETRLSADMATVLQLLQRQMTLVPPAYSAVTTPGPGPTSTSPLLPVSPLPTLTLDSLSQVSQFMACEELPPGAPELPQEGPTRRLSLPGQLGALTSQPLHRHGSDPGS
row,SMILES,"hERG current change (%, negative = inhibition) at 1uM"
1,COc1ccc(C[C@H]2CN3C(=NC[C@H]3C)N2CCNC(=O)CCC2CCCCC2)cc1,-51.9%
2,CCOC(=O)Cn1c2c(c(=N)c3c1CCC3)CCCC2.Cl,12.8%
3,COc1ccc(-c2noc(CCC(=O)NCCCN3CCC(Cc4ccccc4)CC3)n2)cc1,-84.9%
4,COc1ccc(CN2CCCC(CNC(=O)c3ccc(F)cc3)C2)c(C)c1C (stereo not shown),-46.2%
5,COC(=O)c1[nH]c2ccccc2c1NC(=O)C(C)N1CCOCC1 (stereo not shown),9.91%
6,COc1cccc(CN2CCN(CCCc3ccccc3)C(CCO)C2)c1O (stereo not shown),-41.8%
7,COc1ccc(Cl)cc1CSc1n[nH]c(C)n1,16.6%
8,O=C(CNS(=O)(=O)c1ccc(Br)s1)NCCc1ccc(Cl)cc1,16.1%
9,CN1CCN(CC(=O)Nc2ccc([N+](=O)[O-])cc2Br)CC1,-55.8%
10,CCOC(=O)C1(CCOc2ccccc2)CCN(Cc2ccccc2O)CC1,-8.86%
11,c1coc(CNc2ncnc3sc4c(c23)CCCCC4)c1,-16%
12,COCC(=O)N(Cc1cc2cc(C)ccc2[nH]c1=O)c1ccc(C)c(C)c1,16.4%
13,CC(=O)Oc1ccc(/C(C)=N\N2CCN(Cc3ccc(Cl)cc3)CC2)cc1,-16.4%
14,COc1ccc(-n2c(-c3cccc(C)c3[N+](=O)[O-])n[nH]c2=S)cc1,7.34%
15,Cc1ccc(NC(=O)CCC(=O)c2ccc(Br)cc2)cc1,10.9%
16,CCOC(=O)C1(Cc2ccccc2)CCN(Cc2cn[nH]c2-c2ccccc2)CC1,1.58%
17,CCOc1ccc(NC(=O)CN(c2ccc(OC)cc2)S(C)(=O)=O)cc1,8.87%
18,O=C(CSc1nc2c(sc3ccccc32)c(=O)n1CCc1ccccc1)NCc1ccco1,2.54%
19,Cc1ccc(-c2nc(CS(=O)(=O)CC(=O)NCCN3CCCC3)c(C)o2)cc1,7.76%
20,CCOC(=O)COc1ccc(N)cc1CC(NC(C)=O)(C(=O)OCC)C(=O)OCC,-69.6%
21,COc1cccc(OCC(=O)NNC(=O)c2cccs2)c1,9.89%
22,O=S(=O)(c1ccccc1)N1CCN(Cc2ccc(Cl)cc2)CC1,-2.04%

row,SMILES,"hERG current change (%, negative = inhibition) at 1uM"
1,CCC(=O)Nc1ccc(NC(=S)NC(=O)/C=C/c2ccco2)cc1,6%
2,N=c1c2c(-c3ccccc3)c(-c3ccccc3)n(Cc3ccco3)c2ncn1CCO,-52.2%
3,CCN(CC)C(=O)CSc1nnc(-c2ccccn2)n1-c1ccc(C)c(C)c1,-4.22%
4,O=C1C2CCCN2C(=O)N1CCCN1CCN(c2ccc([N+](=O)[O-])cc2)CC1 (stereo not shown),-63.3%
5,Cc1ccc(CN2CCN(Cc3ccc(-n4cccn4)cc3C)CC2CCO)cc1 (stereo not shown),-83.8%
6,Cn1nc(C(F)(F)F)cc1C(=O)O,17.3%
7,O=C(N/C(=C\c1ccc([N+](=O)[O-])cc1)C(=O)N1CCOCC1)c1ccco1,-57.1%
8,CNC(=O)c1ccccc1NC(=O)C1CC(=O)N(c2ccc(OC)cc2)C1 (stereo not shown),9.77%
9,COc1ccc(CCN(C)C2CCCN(S(=O)(=O)c3ccccc3F)C2)cc1OC (stereo not shown),-45.9%
10,COc1cc(OC)cc(C(=O)Nc2ccc3c(c2)OCCO3)c1,7.93%
11,NC(=O)CSc1nnc(Cc2csc(Nc3ccc(F)cc3)n2)n1Cc1ccccc1,11.5%
12,O=C(Nc1ccnn1C1CCN(CC2CC=CCC2)CC1)c1ccccc1Cl (stereo not shown),-37.8%
13,CCCc1cc(C(=O)N2CCCC(N3CCN(c4ccc(F)cc4)CC3)C2)no1 (stereo not shown),-74.1%
14,CN1CCN(C(=O)/C(=C/c2ccco2)NC(=O)c2ccccc2)CC1,-37.1%
15,CC(=O)N1CC(C)Sc2ccc(S(=O)(=O)NCc3ccc(Cl)cc3)cc21 (stereo not shown),1.91%
16,Cn1c(=O)c2c(nc(SCCN3CCOCC3)n2Cc2ccccc2Cl)n(C)c1=O,-8.97%
17,COc1cc(NC(c2ccccc2)c2ccccc2)cc(OC)c1OC,5.7%
18,O=C(Cn1nc(Br)nc1Br)c1ccccc1,10.2%
19,COc1ccc(OCCOC(=O)c2[nH]c(C)c(C(C)=O)c2C)cc1,8.51%
20,Cc1cc(NC(=O)CCC(=O)N(Cc2cccnc2)C(C(=O)NC(C)(C)C)c2ccccc2Cl)no1 (stereo not shown),14.7%
21,Cl.O=C(CN1CCCC1)NCc1ccccc1,13.4%
22,CCOc1ccc(NC(=O)CC2C(=O)N(c3cccc(OC)c3)C(=O)N2CCOC)cc1 (stereo not shown),3.67%

row,SMILES,"hERG current change (%, negative = inhibition) at 1uM"
1,Cc1ccc(S(=O)(=O)N2CCN(c3ccccc3)CC2)cc1C(N)=O,-52%
2,CSc1ccc(/C=N/NC(=O)CN2CCN(Cc3ccc(Cl)cc3)CC2)cc1,2.29%
3,CCOC(=O)C[n+]1c(C)csc1C.[Br-],9.26%
4,O=C(CN1CCN(C(=O)c2ccco2)CC1)NCc1ccc(Cl)cc1,-35.1%
5,O=[N+]([O-])c1cc(C(F)(F)F)ccc1NC1CCN(Cc2ccccc2)CC1,3.28%
6,O=C1CC2(CCN(C(=O)c3c(F)cccc3Cl)CC2)Oc2ccccc21,-4.7%
7,c1ccc2c(N3CCCCC3)nc(N3CCOCC3)nc2c1,-7.24%
8,O=C(CSc1nc(-c2ccc(F)cc2)cs1)N1CCN(C(=O)c2ccco2)CC1,-43.2%
9,O=C(CSc1nnc(-c2cccnc2)n1-c1ccc(F)cc1)NCc1ccc2c(c1)OCO2,-54.5%
10,Cl.O=C(CCN1CCN(C/C=C/c2ccccc2)CC1)Nc1ccccc1Cl,-47.6%
11,COc1ccc(C=O)cc1Cn1ccnc1C.Cl,15.4%
12,CCOc1ccccc1NC(=O)C(NCC1CCCCC1)c1ccccc1 (stereo not shown),8.03%
13,CCC1Oc2nc(SC)nnc2-c2ccccc2N1C(=O)c1ccccc1 (stereo not shown),11.8%
14,c1ccc2c(c1)OCCOCCOCCOCCOc1ccccc1OCCOCCOCCO2,-11.5%
15,NC(=O)C1CCN(CC(=O)Nc2cc(S(=O)(=O)N3CCOCC3)ccc2N2CCCC2)CC1,-1.18%
16,O=C1OCCC1Sc1nc2ccccc2c(=O)n1Cc1ccc(F)cc1 (stereo not shown),-37.5%
17,Cl.Clc1ccc(CN2C3=NCCCN3c3ccccc32)cc1,-54.3%
18,CCCC(=O)N1CCCC(C(=O)c2cccc(OC(C)C)c2)C1 (stereo not shown),9.81%
19,CCC(C)(C)NC(=O)C(c1ccco1)N(C(=O)Cn1nnc2ccccc21)c1ccc2c(c1)OCO2 (stereo not shown),13.9%
20,CCN1CCCC1Cn1cnc2c([nH]c3cc(OC)ccc32)c1=O (stereo not shown),-53.5%
21,CCCCNC(=O)CCc1nc2cccnc2n1Cc1ccccc1,-34.7%
22,Cc1ccc(NC(=O)CSc2ccccc2NC(=O)c2cccc(Cl)c2)cc1Cl,0.293%

row,SMILES,"hERG current change (%, negative = inhibition) at 1uM"
1,CC1CN(C(=O)COc2ccc3c(-c4ccccc4)cc(=O)oc3c2)CC(C)O1 (stereo not shown),10.8%
2,Cl.N=c1n(CCN2CCCCC2)c2ccccc2n1CC(O)c1ccco1 (stereo not shown),-4.15%
3,CC1CN(C(=O)c2c(Br)cnn2C)CC(C)O1 (stereo not shown),4.32%
4,COc1ccc2[nH]c(C(=O)NCc3ccccc3)c(C)c2c1.Cl,10.3%
5,Cc1cc(C(=O)NN=C(Cc2ccccc2)Cc2ccccc2)c(C)o1,4.29%
6,CN1/C(=C/C=C(C#N)C#N)C(C)(C)c2ccccc21,10.9%
7,O=C(Nc1ccc(Cl)c(Cl)c1)N(CCCN1CCOCC1)Cc1cccs1,-41.8%
8,CCN(CC)CCNC(=O)c1ccc(Cl)c(S(=O)(=O)N2CCCCCC2)c1.Cl,-52.2%
9,CC(C(=O)Nc1cccc(S(=O)(=O)N2CCOCC2)c1)N1CCN(C/C=C/c2ccccc2)CC1 (stereo not shown),-32.5%
10,O=C(O)C1CC=CCC1C(=O)N1CCCC1 (stereo not shown),-1.33%
11,COC(=O)c1ccc2c(c1)C(C)(C)C(/C=C/c1ccccc1O)=[N+]2C.[I-],-7.78%
12,Cc1ccc(C(=O)COC(=O)c2ccc3c(c2)C(=O)N(c2cccc4ncccc24)C3=O)cc1C,4.09%
13,COc1ccc(C(=O)NCCc2cccc(Cl)c2)cc1OC1CCN(C(C)=O)CC1,-6.31%
14,O=C(NC1CCN(Cc2ccccc2)CC1)c1ccc2c(c1)[nH]c(=O)n2Cc1ccc(F)cc1,6.14%
15,CCOc1ccccc1C(=O)NC1CCN(CC(=O)Nc2cc(OC)ccc2OC)CC1,-25.6%
16,COc1ccc(C2c3ccc4ccccc4c3Oc3ncn(CCO)c(=N)c32)cc1OC (stereo not shown),-13.9%
17,COc1ccccc1C(=O)Nc1ccnn1C1CCN(C/C=C/c2ccc(F)cc2)CC1,-86.9%
18,CN(C)C(=O)C1C2NC(=S)N(c3ccccc3)C1(C)Oc1ccccc12 (stereo not shown),2.05%
19,Cc1ccc(Cl)cc1NC(=O)c1ccc(CSc2nnnn2C)cc1,9.74%
20,COc1ccc(NC(=O)c2cccc(S(=O)(=O)N3CCCC3)c2)cc1OC,2.14%
21,CCOc1ccc(OCC(=O)N2CCC3(CC2)CC(=O)c2ccccc2O3)cc1,-56.8%
22,Cc1cccn2c(=O)c3cc(C#N)c(=O)n(CCCN4CCOCC4)c3nc12,-21.2%
